For assay [1], the system named is zebrafish Estrogen Receptor (ESR2B), gene 317733. As to the kind of experiment: ATG_zfER2b_XSP1: Attagene TRANS-FACTORIAL Multi-Species (XSP1) HepG2 Assay for zebrafish Estrogen Receptor (ESR2B) (AID 2283773). In outline: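 Medium contained 3 nM 6-alpha-fluorotestosterone. Reporter mRNA induction by exogenous zebrafish ER2b-Gal4 chimera was read 24 h post-dose in transiently transfected HepG2 cells, using RT-PCR, fluorescent labelling, HpaI digestion and capillary electrophoresis.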

For assay [2], the system named is frog Estrogen Receptor (ESR2), gene 100174814. As to the kind of experiment: ATG_frER2_XSP1: Attagene TRANS-FACTORIAL Multi-Species (XSP1) HepG2 Assay for frog Estrogen Receptor (ESR2) (AID 2283774). The procedure, abridged:
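Reporter mRNA from a multiplexed TRANS system, measured by RT-PCR with fluorescent labelling and capillary electrophoresis, 24 hours after chemical exposure. Human HepG2 liver cells carried exogenous frog ER-Gal4 chimera; medium included 3 nM 6-alpha-fluorotestosterone; increases versus DMSO analysed.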

The test system of assay [3] is frog Estrogen Receptor (ESR1), gene 398734. As to the kind of experiment: ATG_frER1_XSP1: Attagene TRANS-FACTORIAL Multi-Species (XSP1) HepG2 Assay for frog Estrogen Receptor (ESR1) (AID 2283777). In outline: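 HepG2 cells transiently transfected with GAL4-UAS reporter units and frog ER–Gal4 chimera were dosed for 24 h with 3 nM 6-alpha-fluorotestosterone present. Reporter mRNA was measured by RT-PCR and capillary electrophoresis; gain of signal fitted versus DMSO.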

The test system of assay [4] is zebrafish Estrogen Receptor (ESR2A), gene 317734. The experiment in a line: ATG_zfER2a_XSP1: Attagene TRANS-FACTORIAL Multi-Species (XSP1) HepG2 Assay for zebrafish Estrogen Receptor (ESR2A) (AID 2283778). The procedure, abridged: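 Reporter transcripts were quantified by RT-PCR, 6-FAM labelling, HpaI digestion and capillary electrophoresis after 24 h dosing. The cells were HepG2 transiently carrying a zebrafish ER2a–Gal4 construct plus multiplexed UAS reporters; medium contained 3 nM 6-alpha-fluorotestosterone.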

In assay [5] the target is chicken Estrogen Receptor (ESR1), ESR1 (gene 396099) (UniProt P06212). The experiment in a line: ATG_chERa_XSP1: Attagene TRANS-FACTORIAL Multi-Species (XSP1) HepG2 Assay for chicken Estrogen Receptor (ESR1) (AID 2283779). The procedure, abridged: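 Trans-activation of an exogenous chicken ERα–Gal4 chimera read as reporter transcript (RT-PCR, fluorescent labeling, capillary electrophoresis) after 24 h compound exposure of transfected HepG2; medium held 3 nM 6-alpha-fluorotestosterone. Positive-direction fit against DMSO.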

Assay [6] has as its target Estrogen receptor (Homo sapiens) (UniProt P03372). The experiment in a line: ATG_hERa_XSP1: Attagene TRANS-FACTORIAL Multi-Species (XSP1) HepG2 Assay for human Estrogen Receptor (ESR1) (AID 2283780). The procedure, abridged:
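Reporter transcripts from multiplexed GAL4-UAS units driven by NR-Gal4 chimeras in transiently transfected HepG2 were measured by RT-PCR with capillary electrophoresis 24 h post-dose, with 3 nM 6-alpha-fluorotestosterone present; gain-of-signal relative to DMSO.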

Assay [7] has as its system turtle Estrogen Receptor (ESR1), gene 101933533. As to the kind of experiment: ATG_trERa_XSP1: Attagene TRANS-FACTORIAL Multi-Species (XSP1) HepG2 Assay for turtle Estrogen Receptor (ESR1) (AID 2283781). In outline: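 Transactivation measured 24 h post-dose as reporter mRNA (RT-PCR, fluorescent capillary electrophoresis) from an NR-Gal4 turtle ER construct in HepG2. Medium included 3 nM 6-alpha-fluorotestosterone; increase over DMSO fitted.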

The target of assay [8] is Estrogen receptor beta (Homo sapiens) (UniProt Q92731). The experiment in a line: ATG_hERb_XSP1: Attagene TRANS-FACTORIAL Multi-Species (XSP1) HepG2 Assay for human Estrogen Receptor (ESR2) (AID 2283788). In outline:
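HepG2 cells transiently transfected with multiplexed GAL4-UAS reporter units carrying chimeric human ERβ-Gal4; 24 h compound exposure with 3 nM 6-alpha-fluorotestosterone present. Reporter mRNA quantified by RT-PCR, FAM labelling and capillary electrophoresis; gain-of-signal fitted versus DMSO.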

The target in assay [9] is GAL4 Transcription Factor (Internal Marker), GAL4 (gene 855828) (UniProt P04386). As to the kind of experiment: ATG_GAL4_XSP1: Attagene TRANS-FACTORIAL Multi-Species (XSP1) HepG2 Assay for GAL4 Transcription Factor (Internal Marker) (AID 2283789). In outline: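 This background-control endpoint measures GAL4-driven reporter mRNA via RT-PCR and capillary electrophoresis of labelled fragments. Transiently transfected HepG2 cells were treated 24 h, with 3 nM 6-alpha-fluorotestosterone included, and gain-of-signal was fitted against DMSO.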

The nature of assay [10]: ATG_M_06_XSP1: Attagene TRANS-FACTORIAL Multi-Species (XSP1) HepG2 Assay for M06 Transcription Factor (Internal Marker) (AID 2283790). In outline: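 This background-control readout tracks M06 reporter mRNA, measured by RT-PCR and capillary electrophoresis. HepG2 cells transiently carrying the GAL4-UAS reporter panel were dosed for 24 h with 3 nM 6-alpha-fluorotestosterone added for partial AR stimulation; increases were scored relative to DMSO.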

Assay [11] is described as follows: ATG_M_61_XSP1: Attagene TRANS-FACTORIAL Multi-Species (XSP1) HepG2 Assay for M61 Transcription Factor (Internal Marker) (AID 2283797). The procedure, abridged:
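Background-control readout: reporter transcripts measured by RT-PCR and capillary electrophoresis 24 h after dosing transiently transfected HepG2 multi-reporter cells, with 3 nM 6-alpha-fluorotestosterone present. Fitted in the positive direction relative to DMSO.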

Assay [12] can be described thus: ATG_M_32_XSP1: Attagene TRANS-FACTORIAL Multi-Species (XSP1) HepG2 Assay for M32 Transcription Factor (Internal Marker) (AID 2283799). The procedure, abridged: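 Reporter transcripts from the M32 internal-control unit measured by RT-PCR, FAM labelling, HpaI digestion and capillary electrophoresis after 24 h compound exposure of transfected HepG2, 3 nM 6-alpha-fluorotestosterone included; DMSO baseline, positive-direction fit.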

Assay [13] addresses Peroxisome proliferator-activated receptor gamma (Homo sapiens) (UniProt P37231). The experiment in a line: ATG_hPPARg_XSP1: Attagene TRANS-FACTORIAL Multi-Species (XSP1) HepG2 Assay for human Peroxisome Proliferator-activated Receptor gamma (PPARg) (AID 2283800). In outline:
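Reporter mRNA induction, measured by RT-PCR with capillary electrophoresis 24 h after dosing, scored as gain over DMSO. Transfected HepG2 cells express exogenous NR-Gal4 chimeras driving GAL4-UAS reporters; medium includes 3 nM 6-alpha-fluorotestosterone.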

Assay [14] deals with zebrafish Peroxisome Proliferator-activated Receptor gamma (PPARg), gene 557037. The experiment in a line: ATG_zfPPARg_XSP1: Attagene TRANS-FACTORIAL Multi-Species (XSP1) HepG2 Assay for zebrafish Peroxisome Proliferator-activated Receptor gamma (PPARg) (AID 2283801). In outline: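 Trans-activation readout of chimeric zebrafish PPARg–GAL4 in transiently transfected human HepG2 cells, 24 h chemical exposure (medium includes 3 nM 6-alpha-fluorotestosterone). Reporter transcripts measured by RT-PCR and capillary electrophoresis, fitted as gain over DMSO.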

Assay [15] in a line: ACEA_ER_AUC_viability: ACEA Biosciences xCELLigence Real-Time Cell Analysis on Estrogen Receptor Agonism for Viability (AID 2283782).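 Also: hit means loss of impedance signal meaning reduced cell growth or viability.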 In outline:
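Viability endpoint: reduced impedance area under the curve relative to DMSO, recorded by real-time electrode sensing over ~80 h of continuous exposure. Duplicate plates of T47D in hormone-depleted medium; eight concentrations, 1:4 dilutions, 100 uM maximum.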

Assay [16] can be described thus: ACEA_AR_antagonist_AUC_viability: ACEA Biosciences xCELLigence Real-Time Cell Analysis on Androgen Receptor Antagonism for Viability (AID 2283776).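 Also: 22Rv1 human prostate cancer cells growing on impedance electrode plates; area under impedance growth curve at 80 h after dosing as viability; hits lower the growth signal relative to DMSO meaning cytotoxicity.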 The procedure, abridged: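 22Rv1 prostate cells, continuous dosing up to 100 uM final (0.5% DMSO max), duplicate plates. Growth measured by impedance; AUC at 80 h, loss of signal vs DMSO.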
A short description of assay [17]: STM_H9_NormalizedViability: Cytotoxicity Assessment at 120 hours in the Stemina devTOX quickPredict H9 human embryonic stem cell (hESC)-based Assay (AID 2283784). In outline: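 Here, H9 cells received test compound with daily medium renewal. Each plate included methotrexate references (1uM, 5 nM), 0.1% DMSO and media blanks; CellTiter-Fluor RFU was normalized to DMSO.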

The target of assay [18] is AR (gene 367) (UniProt P10275). As to the kind of experiment: ACEA_AR_agonist_80hr: ACEA Biosciences xCELLigence Real-Time Cell Analysis on Androgen Receptor Agonism for Proliferation (AID 2283783).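 Also: hits increase impedance growth signal above DMSO baseline.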 The procedure, abridged:
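Eight concentrations, 1:4 serial dilution from a 100 uM final top, in biological duplicate. Impedance-based real-time growth of 22Rv1 cells after overnight baseline, recorded hourly and read at 80 hours. Controls: testosterone, MG132, assay media.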

Assay [19] has as its target AR (gene 367) (UniProt P10275). As to the kind of experiment: ACEA_AR_antagonist_80hr: ACEA Biosciences xCELLigence Real-Time Cell Analysis on Androgen Receptor Antagonism for Proliferation (AID 2283787).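 Also: 22Rv1 human prostate cancer cells with growth followed by electrical impedance; hits lower the impedance growth signal relative to DMSO.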 The procedure, abridged:
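Impedance-based real-time growth of 22Rv1 prostate cells, read 80 h after dosing. Eight concentrations, 1:4 series, top 100 uM final (0.5% DMSO), n = 2; signal decrease scored against DMSO.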

Inconclusive results are not listed. Activity calls are given as the source filed them. The calls were made as follows: active = hit-call score of the fitted dose curve at least 0.9, where 1 is the maximum; inconclusive = response in the unintended direction; inactive = score below 0.9.

Sequence of AR (gene 367) (P10275 whole entry, looked up): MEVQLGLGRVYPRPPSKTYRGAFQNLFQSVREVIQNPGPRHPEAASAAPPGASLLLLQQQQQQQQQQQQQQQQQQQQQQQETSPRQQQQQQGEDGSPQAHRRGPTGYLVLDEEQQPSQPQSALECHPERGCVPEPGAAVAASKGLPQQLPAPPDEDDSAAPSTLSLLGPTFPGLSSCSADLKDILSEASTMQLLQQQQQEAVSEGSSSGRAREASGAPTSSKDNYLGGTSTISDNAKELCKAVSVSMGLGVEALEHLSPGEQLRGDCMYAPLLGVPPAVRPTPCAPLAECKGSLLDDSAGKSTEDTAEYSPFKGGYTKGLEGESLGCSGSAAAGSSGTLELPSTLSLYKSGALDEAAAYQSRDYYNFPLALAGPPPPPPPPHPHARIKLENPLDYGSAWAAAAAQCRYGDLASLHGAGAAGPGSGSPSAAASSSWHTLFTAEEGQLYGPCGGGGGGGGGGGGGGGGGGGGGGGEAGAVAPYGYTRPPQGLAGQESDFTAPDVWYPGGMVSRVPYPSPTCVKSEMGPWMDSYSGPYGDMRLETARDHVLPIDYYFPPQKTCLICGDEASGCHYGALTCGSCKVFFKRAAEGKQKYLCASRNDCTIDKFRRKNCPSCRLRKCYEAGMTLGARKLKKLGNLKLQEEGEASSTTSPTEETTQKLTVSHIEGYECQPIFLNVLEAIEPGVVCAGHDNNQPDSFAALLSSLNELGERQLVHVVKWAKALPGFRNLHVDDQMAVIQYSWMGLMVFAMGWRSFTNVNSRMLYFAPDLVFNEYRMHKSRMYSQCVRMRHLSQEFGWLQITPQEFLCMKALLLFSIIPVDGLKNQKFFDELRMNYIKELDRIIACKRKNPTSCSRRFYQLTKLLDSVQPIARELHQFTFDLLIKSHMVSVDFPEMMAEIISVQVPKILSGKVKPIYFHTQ
Sequence of Estrogen receptor (Homo sapiens) (P03372 whole entry, looked up, the tested form may be a part): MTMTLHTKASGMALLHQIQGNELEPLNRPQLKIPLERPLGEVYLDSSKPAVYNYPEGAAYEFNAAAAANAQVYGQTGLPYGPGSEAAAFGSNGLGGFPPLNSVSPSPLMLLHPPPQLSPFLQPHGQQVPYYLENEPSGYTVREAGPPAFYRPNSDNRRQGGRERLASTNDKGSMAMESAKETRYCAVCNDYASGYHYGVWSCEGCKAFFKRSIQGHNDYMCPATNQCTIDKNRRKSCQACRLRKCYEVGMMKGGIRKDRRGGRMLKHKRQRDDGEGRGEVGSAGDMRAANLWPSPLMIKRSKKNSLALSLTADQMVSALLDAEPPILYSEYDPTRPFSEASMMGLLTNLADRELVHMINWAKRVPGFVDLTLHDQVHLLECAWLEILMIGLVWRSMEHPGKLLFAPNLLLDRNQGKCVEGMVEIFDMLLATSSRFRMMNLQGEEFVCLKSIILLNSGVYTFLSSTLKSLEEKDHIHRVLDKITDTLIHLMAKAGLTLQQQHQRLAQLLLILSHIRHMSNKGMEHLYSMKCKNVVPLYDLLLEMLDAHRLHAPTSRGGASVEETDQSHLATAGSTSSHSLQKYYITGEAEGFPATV
Sequence of Estrogen receptor beta (Homo sapiens) (Q92731 whole entry, looked up, the tested form may be a part): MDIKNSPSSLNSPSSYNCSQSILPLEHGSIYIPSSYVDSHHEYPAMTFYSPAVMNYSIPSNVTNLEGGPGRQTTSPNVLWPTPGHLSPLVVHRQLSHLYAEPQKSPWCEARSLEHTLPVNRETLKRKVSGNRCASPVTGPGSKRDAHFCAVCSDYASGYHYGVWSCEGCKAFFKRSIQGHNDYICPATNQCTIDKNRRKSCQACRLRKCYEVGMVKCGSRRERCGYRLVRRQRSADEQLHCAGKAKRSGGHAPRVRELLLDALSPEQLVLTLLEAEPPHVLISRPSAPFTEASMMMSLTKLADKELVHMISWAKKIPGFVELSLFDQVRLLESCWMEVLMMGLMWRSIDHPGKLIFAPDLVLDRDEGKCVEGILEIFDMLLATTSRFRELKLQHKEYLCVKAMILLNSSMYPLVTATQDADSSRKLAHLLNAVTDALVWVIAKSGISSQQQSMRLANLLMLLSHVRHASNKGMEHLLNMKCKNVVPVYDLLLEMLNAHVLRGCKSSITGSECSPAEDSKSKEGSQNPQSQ
Sequence of chicken Estrogen Receptor (ESR1), ESR1 (gene 396099) (P06212 whole entry, looked up, the tested form may be a part): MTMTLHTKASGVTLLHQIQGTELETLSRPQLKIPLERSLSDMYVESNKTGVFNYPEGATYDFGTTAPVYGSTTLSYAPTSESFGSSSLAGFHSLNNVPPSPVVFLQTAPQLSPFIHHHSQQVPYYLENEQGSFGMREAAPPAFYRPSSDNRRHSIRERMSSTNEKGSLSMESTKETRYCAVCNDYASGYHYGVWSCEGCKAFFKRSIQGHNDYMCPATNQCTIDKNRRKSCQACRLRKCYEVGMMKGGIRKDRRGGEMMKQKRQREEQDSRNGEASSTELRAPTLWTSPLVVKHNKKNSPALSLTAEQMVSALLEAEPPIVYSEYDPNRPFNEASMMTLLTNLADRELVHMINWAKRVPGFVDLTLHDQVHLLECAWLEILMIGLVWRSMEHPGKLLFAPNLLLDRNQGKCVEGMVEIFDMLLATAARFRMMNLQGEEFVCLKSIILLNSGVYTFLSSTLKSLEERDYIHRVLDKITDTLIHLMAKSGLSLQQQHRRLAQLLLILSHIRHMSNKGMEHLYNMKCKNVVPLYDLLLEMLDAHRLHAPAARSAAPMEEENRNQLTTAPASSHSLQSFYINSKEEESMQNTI
Sequence of Peroxisome proliferator-activated receptor gamma (Homo sapiens) (P37231 whole entry, looked up, the tested form may be a part): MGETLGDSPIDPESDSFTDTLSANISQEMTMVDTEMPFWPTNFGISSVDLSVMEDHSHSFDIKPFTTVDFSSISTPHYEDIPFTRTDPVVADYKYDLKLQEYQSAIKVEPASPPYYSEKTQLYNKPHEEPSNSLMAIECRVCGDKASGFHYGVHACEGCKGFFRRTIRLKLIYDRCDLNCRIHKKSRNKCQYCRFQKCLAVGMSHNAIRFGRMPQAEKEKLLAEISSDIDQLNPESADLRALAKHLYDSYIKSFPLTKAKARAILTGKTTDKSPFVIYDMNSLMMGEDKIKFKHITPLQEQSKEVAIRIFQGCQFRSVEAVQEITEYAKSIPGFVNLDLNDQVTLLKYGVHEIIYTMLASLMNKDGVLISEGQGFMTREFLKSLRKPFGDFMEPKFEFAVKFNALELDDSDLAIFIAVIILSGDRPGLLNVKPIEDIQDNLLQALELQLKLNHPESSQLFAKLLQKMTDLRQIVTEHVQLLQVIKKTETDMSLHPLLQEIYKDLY
Sequence of GAL4 Transcription Factor (Internal Marker), GAL4 (gene 855828) (P04386 whole entry, looked up, the tested form may be a part): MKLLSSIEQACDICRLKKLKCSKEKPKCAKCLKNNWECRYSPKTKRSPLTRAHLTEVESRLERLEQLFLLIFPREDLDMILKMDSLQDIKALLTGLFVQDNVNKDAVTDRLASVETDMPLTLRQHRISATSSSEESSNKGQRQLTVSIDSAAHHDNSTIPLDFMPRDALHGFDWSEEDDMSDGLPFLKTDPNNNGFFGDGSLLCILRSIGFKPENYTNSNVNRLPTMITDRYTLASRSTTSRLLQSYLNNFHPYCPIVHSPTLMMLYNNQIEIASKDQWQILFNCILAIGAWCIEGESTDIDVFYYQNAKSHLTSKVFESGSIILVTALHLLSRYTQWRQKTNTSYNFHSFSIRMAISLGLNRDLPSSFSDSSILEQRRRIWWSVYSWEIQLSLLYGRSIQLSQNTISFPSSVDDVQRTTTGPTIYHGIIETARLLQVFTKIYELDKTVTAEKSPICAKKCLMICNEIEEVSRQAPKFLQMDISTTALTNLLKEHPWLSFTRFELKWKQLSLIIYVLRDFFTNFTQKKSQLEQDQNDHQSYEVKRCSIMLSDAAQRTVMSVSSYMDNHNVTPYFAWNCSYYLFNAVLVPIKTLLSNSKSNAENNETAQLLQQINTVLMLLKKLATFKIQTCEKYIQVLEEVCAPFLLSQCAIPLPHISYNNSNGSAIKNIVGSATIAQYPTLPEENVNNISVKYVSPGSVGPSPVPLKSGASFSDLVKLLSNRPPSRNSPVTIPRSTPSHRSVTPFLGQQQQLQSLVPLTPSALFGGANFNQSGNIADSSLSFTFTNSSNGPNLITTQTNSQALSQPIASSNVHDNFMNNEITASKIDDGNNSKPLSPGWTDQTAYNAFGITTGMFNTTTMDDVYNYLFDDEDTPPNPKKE

With `O=P(OC(CCl)CCl)(OC(CCl)CCl)OC(CCl)CCl`, the AC50 is 20.8 µM (active) in assay [1]; 26 µM (active) in assay [2]; 3.06 µM (active) in [3]; 3.85 µM (active) in assay [5]; 2.78 µM (active) in [6]; 5.66 µM (active) in [7]. For the same compound, the figures for the AC50 in assay [8] and in assay [14] were 26 µM (active) and 78.6 µM (active), respectively. The compound was classed as inactive in assay [4], in assay [9], in assay [10], in assay [11], in [12] and in assay [13].
`CC(C)c1cccc(C(C)C)c1N1C(=O)c2ccc(O)cc2C1=O`: the AC50 in assay [15] is 80.3 µM (active).
Consider `O=C(NS(=O)(=O)/C=C/c1ccccc1)c1ccc(F)cc1Cl`, for which the AC50 in [16] was 13.1 µM (active).
With `CNCc1ccc(NC(=O)c2c[nH]c3c2C(=O)CCC3)cc1`, the concentration at half-maximal activity (AC50) in assay [16] was 67 µM (active). For the same compound, in [17], the result was inactive.
With `O=C1CCCCCN1`, the compound was classed as inactive in [16].
Turning to `CC[C@H](C)C(=O)O[C@H]1C[C@@H](C)C=C2C=C[C@H](C)[C@H](CC[C@@H]3C[C@@H](O)CC(=O)O3)[C@H]21`, the AC50 is 50 µM (active) in assay [16] and 28.2 µM (active) in assay [15]. Also, the outcome in assay [17] was inactive.
For the compound `CC(C)=CCC/C(C)=C\CO`, the compound was classed as inactive (in assay [16]; with AR (gene 367) [18]).
As for `O=C(CCCCCCCCc1cccnc1)N1CCC(C=C(c2ccccc2)c2ccccc2)CC1`, the values for the AC50 (in assay [16]; with AR (gene 367) [19]) were 12.1 µM (active) and 7.53 µM (active), respectively. Further, the compound was classed as inactive in the assay with AR (gene 367) [18].
As to `CC(C)=CCCC(C)CCO` (stereo not drawn), the result (in assay [16]; with AR (gene 367) [19]) was inactive.
With `Nc1cccc(N)c1`, the call in assay [16] was inactive.
In the case of `COCCOCCOCCOC`, the AC50 in [16] is 24.2 µM (active). Further, in assay [17], the result was inactive.
For `Cc1ccc(O)cc1`, the call (in assay [16]; with AR (gene 367) [19]) was inactive.
In the case of `Nc1ccc(Nc2ccccc2)cc1`, the half-maximal activity concentration (AC50) in assay [16] was 87.5 µM (active); in [17], 6.7 µM (active).
For `CCOC(=O)c1ccc(C2CCC(NC[C@H](O)COc3ccc(O)c(NS(C)(=O)=O)c3)CC2)cc1` (stereo partly drawn), in [16], the AC50 is 24.4 µM (active). The outcome in assay [17] was inactive.

As a reminder, the AC50 is the midpoint of the concentration-response curve, whichever way the signal moves.

Source of the values: PubChem BioAssay (EPA / NIEHS).
